Experimental data taken from PubChem BioAssay (EPA / NIEHS).
Records with an inconclusive call do not appear. Calls of active or inactive are those of the source. Rule for the calls: active = hit-call score of the fitted dose curve at least 0.9, where 1 is the maximum; inconclusive = response in the unintended direction; inactive = score below 0.9.

Experiment: ACEA_ER_80hr: ACEA Biosciences xCELLigence Real-Time Cell Analysis on Estrogen Receptor Agonism for Proliferation (AID 2282667)
Details: T47D proliferation, impedance (xCELLigence), 80 h
Procedure, shortened: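 Estrogen-driven proliferation is captured as electrode impedance in T47D cells 80 h after compound addition. Test articles ran at 8 concentrations, 1:4 dilutions from 100 uM final, in two replicate plates.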

| SMILES | outcome | AC50 |
| --- | --- | --- |
| CC/C=C\CCCCO | inactive |  |
| COc1ccc(OC)cc1 | inactive |  |
| O=C(O)c1cccc(Cl)n1 | inactive |  |
| CC(O)CN (centres undefined) | inactive |  |
| CC1=CC[C@@H]2C[C@H]1C2(C)C | inactive |  |
| CC1=CCC(=C(C)C)CC1 | inactive |  |
| O=S1(=O)CC(Cl)(Cl)C(Cl)(Cl)C1 | inactive |  |
| COC(=O)c1ccc(C(=O)OC)cc1 | inactive |  |
| NC(N)=NC(N)=NCCc1ccccc1 | inactive |  |
| COc1ccccc1NC(=O)CC(C)=O |  | 10300 nM (active) |
| CC/C=C\C#N | inactive |  |
| CCCCCCOC(C)=O | inactive |  |
| CN1CCc2cccc3c2[C@H]1Cc1ccc(O)c(O)c1-3 | inactive |  |
| CN(C)c1ccc(C=O)cc1 | inactive |  |
| O=c1cc[nH]cc1 | inactive |  |
| Cc1ccncc1 | inactive |  |
| C=C(C)C(=O)OCCOCCOC(=O)C(=C)C | inactive |  |
| CCCO[Si](OCCC)(OCCC)OCCC | inactive |  |
| CCCCCCC(O)CCOC(C)=O (centres undefined) | inactive |  |
| O=C(O)c1ccccc1O | inactive |  |
| CN(C)CCC=C1c2ccccc2CCc2ccccc21 |  | 124 nM (active) |
| c1coc(CNc2ncnc3nc[nH]c23)c1 | inactive |  |
| O=C(O)c1cc(C(=O)O)c(C(=O)O)cc1C(=O)O | inactive |  |
| CC(C)(O)C(=O)c1ccc(OCCO)cc1 | inactive |  |
| CC(=N[Si](C)(C)C)O[Si](C)(C)C |  | 60.3 nM (active) |

| SMILES | outcome | AC50 |
| --- | --- | --- |
| CC12CCC(C1)C(C)(C)C2O (centres undefined) | inactive |  |
| CC(CCO)CC(C)(C)C (centres undefined) | inactive |  |
| C=CCOC(=O)/C=C\C(=O)OCC=C | inactive |  |
| C=CCOCC(O)CO (centres undefined) |  | 28.5 nM (active) |
| CC/C=C\CCCCCCCCCCOC(C)=O | inactive |  |
| O=Cc1ccccc1O |  | 10700 nM (active) |
| CCCC[N+](C)(CCCC)CCCC | inactive |  |
| CC/C=C\CCOC(C)OCC (centres undefined) | inactive |  |
| C=CC(=O)OCC(CO)(COC(=O)C=C)COC(=O)C=C | inactive |  |
| CC(=O)OC(C)(C)C | inactive |  |
| CCCC1CCC(=O)CC1 | inactive |  |
| NNC(=O)OCc1ccccc1 | inactive |  |
| C=C(C)C(=O)OCCC[Si](OC)(OC)OC | inactive |  |
| CCCCCCCCOC(=O)c1ccc(O)cc1 |  | 521 nM (active) |
| CCCc1ccc(N)cc1 | inactive |  |
| COC(=O)c1cccc(C(=O)OC)c1 | inactive |  |
| CC(=O)C1C(=O)C=C(C)OC1=O (centres undefined) | inactive |  |
| CC(C)C(=O)OCC=Cc1ccccc1 | inactive |  |
| O=S(=O)(O)CCCN1CCOCC1 | inactive |  |
| CCO[Si](CCC#N)(OCC)OCC | inactive |  |
| FC(F)(F)c1ccc(Cl)c(Cl)c1 | inactive |  |
| O=[N+]([O-])c1cc(N(CCO)CCO)ccc1NCCO | inactive |  |
| CC(=O)Nc1cc(S(=O)(=O)O)cc2cc(S(=O)(=O)O)c(N=Nc3ccccc3)c(O)c12 | inactive |  |
| CCCCCCCCCCCCCC(=O)OCC | inactive |  |
| O=C(C=Cc1ccccc1)OCCCc1ccccc1 | inactive |  |

| SMILES | outcome | AC50 |
| --- | --- | --- |
| COc1ccc2[nH]cc(CCNC(C)=O)c2c1 | inactive |  |
| [Cu+] | inactive |  |
| CCOC(=O)CC(C)C | inactive |  |
| CC1(C)CC(=O)CC(C)(C)N1 | inactive |  |
| CC(=O)OCC=C(C)CCC=C(C)CCC=C(C)C | inactive |  |
| CCn1cc(C(=O)O)c(=O)c2ccc(C)nc21 | inactive |  |
| Nc1cc([N+](=O)[O-])ccc1C(=O)O | inactive |  |
| CC(C)(C)C1CCC(O)CC1 (centres undefined) | inactive |  |
| CCCCN(CCCC)CCCCCCN(CCCC)CCCC | inactive |  |
| CCCCCC1CCC(=O)O1 (centres undefined) | inactive |  |
| O=S(=O)(O)c1cc(O)c(O)c(S(=O)(=O)O)c1 | inactive |  |
| CC(C)=CC(=O)O |  | 3270 nM (active) |
| CC/C=C/CCCCCCCCCCOC(C)=O | inactive |  |
| O=C(O)c1cc2ccccc2cc1O | inactive |  |
| C1=COCCC1 | inactive |  |
| CC(C)COC(=O)c1ccccc1 | inactive |  |
| O=C1CCCCCCCCCCCC(=O)OCCO1 | inactive |  |
| OCCCO | inactive |  |
| C=COCC1CCC(COC=C)CC1 (centres undefined) | inactive |  |
| CCCC1CCOC(C)S1 (centres undefined) | inactive |  |
| Nc1ccn([C@H]2CC[C@@H](CO)O2)c(=O)n1 | inactive |  |
| C/C=C(\C)C(=O)OC/C=C(\C)CCC=C(C)C | inactive |  |
| CCC(C)(C)C1CCC(=O)CC1 | inactive |  |
| CC(C)N1C(=O)c2ccccc2C1=O | inactive |  |
